For 19 compounds, Potency results are on record in PubChem BioAssay (NCATS).

SMILES strings stand for the structures. Values joined by “and” are separate entries in the source; they are usually repeats but may differ in a detail not shown here. Identical values can stand only once. Records with an inconclusive call do not appear. Active and inactive are the calls of the source. Unless noted, calls follow the shape of the dose curve; as a rule, active = well fitted curve in the direction sought with a large enough effect; inconclusive = small, poorly fitted or top-dose-only effect, or another doubt; inactive = no such curve, though single readings can be large; an effect the other way counts as inactive or inconclusive.

Assay [1] concerns the target Cytochrome P450 2D6 (Homo sapiens) (UniProt P10635). Briefly: Cytochrome P450 family 2 subfamily D member 6 (CYP2D6) small molecule antagonists: luciferase biochemical (cell-free) qHTS assay (AID 1645840; active = well fitted curve in the direction sought with a large enough effect in the repeat runs; an effect the other way counts as inactive or inconclusive; also: nearly all actives have a fitted effect of over 55% in size; also: potency is read from the fitted curve at half-maximal effect). The procedure, abridged:
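P450-Glo luminescent screen: recombinant CYP2D6 enzyme–proluciferin substrate mix preincubated with compound 10 min at room temperature, then NADPH regeneration added for 1 h at room temperature. Detection reagent added for 20 min; luciferin light read as relative luminescence units.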
(In general: qHTS replaces the single test concentration by a dilution series.)

The target in assay [2] is Cytochrome P450 2C9 (Homo sapiens) (UniProt P11712). Kind of assay: Cytochrome P450 family 2 subfamily C member 9 (CYP2C9) small molecule antagonists: luciferase biochemical (cell-free) qHTS assay (AID 1645842; active = well fitted curve in the direction sought with a large enough effect in the repeat runs; an effect the other way counts as inactive or inconclusive; also: nearly all actives have a fitted effect of over 55% in size; also: potency is read from the fitted curve at half-maximal effect). The gist of the method:
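Luminescence, after 20 min with luciferin detection reagent, reflected CYP2C9 turnover during a 1 h NADPH-driven reaction at 37C. Enzyme-substrate mix contained 0.4% bovine serum albumin and was preincubated with compound 10 min at room temperature.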

Assay [3] can be described thus: Primary qHTS for inhibitors of nuclear receptor binding SET domain protein 2 (NSD2) in an isogenic RCH-ACV NSD2 p.E1099K mutant (9B) (AID 1645876). Also: nearly all actives have a fitted effect of over 70% in size. Also: potency is read from the fitted curve at half-maximal effect.
Assay [4] can be described thus: Primary qHTS for inhibitors of nuclear receptor binding SET domain protein 2 (NSD2) in an RCH-ACV wild type WT cells (2C) (AID 1645877). Also: nearly all actives have a fitted effect of over 70% in size. Also: potency is read from the fitted curve at half-maximal effect.
A short description of assay [5]: Primary qHTS for small molecule stabilizers of the endoplasmic reticulum resident proteome: Secreted ER Calcium Modulated Protein (SERCaMP) assay (AID 1508630). The gist of the method:
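GLuc-SERCaMP-expressing SH-SY5Y cells, pretreated 16 h with compound, are challenged with thapsigargin to empty ER calcium stores; after 4 h, coelenterazine is added directly to the medium and luminescence is imaged.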

Assay [6] in a line: A High-Content qHTS Against Drug Library for the Identification of Small Molecules that Inhibit DYT1 Early Onset Primary Dystonia-Associated Cell Pathology (AID 1645839; calls by dose curve; also: potency is read from the fitted curve at half-maximal effect). The procedure, abridged: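 Flp-In T-REx 293 cells with tetracycline-inducible EGFP-delE hTOR1A (WT EGFP-hTOR1A as reference), 800 cells/well; compound added with tetracycline, 48 h at 37 C. Fixed, permeabilized cells imaged; %pathology (punctate TorsinA) primary, cell count counterscreen.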

For assay [7], the target named is N-terminal Xaa-Pro-Lys N-methyltransferase 1 (Homo sapiens) (UniProt Q9BV86). Briefly: Confirmatory qHTS for Inhibitors of N-terminal methyltransferase 1 (NTMT1): MTaseGlo Assay (AID 1645874). Also: potency is read from the fitted curve at half-maximal effect; nearly all actives have a fitted effect of over 65% in size. The gist of the method: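 Compounds are incubated with 125 nM NTMT1 and 100 uM SAM for 15 min before the SPKRIA peptide (1 uM) starts a 30 min room-temperature methylation. SAH is measured by coupled luciferase luminescence and curves fitted to a Hill equation.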
Chain of N-terminal Xaa-Pro-Lys N-methyltransferase 1 (Homo sapiens) (Q9BV86 whole entry, looked up): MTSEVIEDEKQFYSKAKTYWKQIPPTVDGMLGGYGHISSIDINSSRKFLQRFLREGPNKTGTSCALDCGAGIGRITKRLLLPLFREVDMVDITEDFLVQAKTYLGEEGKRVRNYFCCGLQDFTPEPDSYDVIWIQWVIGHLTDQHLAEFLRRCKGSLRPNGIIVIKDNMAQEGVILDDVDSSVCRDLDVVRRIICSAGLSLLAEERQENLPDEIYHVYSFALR

Chain of Cytochrome P450 2D6 (Homo sapiens) (P10635 whole entry, looked up): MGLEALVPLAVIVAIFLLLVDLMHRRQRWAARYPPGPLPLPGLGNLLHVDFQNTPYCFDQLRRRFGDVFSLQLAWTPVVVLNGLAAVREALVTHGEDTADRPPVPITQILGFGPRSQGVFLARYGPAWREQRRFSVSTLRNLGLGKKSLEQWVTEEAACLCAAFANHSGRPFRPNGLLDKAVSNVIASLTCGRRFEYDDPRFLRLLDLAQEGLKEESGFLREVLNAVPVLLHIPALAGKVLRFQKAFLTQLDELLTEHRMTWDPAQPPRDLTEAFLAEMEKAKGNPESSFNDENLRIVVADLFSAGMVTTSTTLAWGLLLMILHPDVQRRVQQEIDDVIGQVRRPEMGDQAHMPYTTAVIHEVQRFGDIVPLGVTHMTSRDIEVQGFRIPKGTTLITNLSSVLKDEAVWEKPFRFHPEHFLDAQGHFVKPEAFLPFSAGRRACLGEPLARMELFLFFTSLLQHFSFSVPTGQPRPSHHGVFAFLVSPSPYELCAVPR
Chain of Cytochrome P450 2C9 (Homo sapiens) (P11712 whole entry, looked up): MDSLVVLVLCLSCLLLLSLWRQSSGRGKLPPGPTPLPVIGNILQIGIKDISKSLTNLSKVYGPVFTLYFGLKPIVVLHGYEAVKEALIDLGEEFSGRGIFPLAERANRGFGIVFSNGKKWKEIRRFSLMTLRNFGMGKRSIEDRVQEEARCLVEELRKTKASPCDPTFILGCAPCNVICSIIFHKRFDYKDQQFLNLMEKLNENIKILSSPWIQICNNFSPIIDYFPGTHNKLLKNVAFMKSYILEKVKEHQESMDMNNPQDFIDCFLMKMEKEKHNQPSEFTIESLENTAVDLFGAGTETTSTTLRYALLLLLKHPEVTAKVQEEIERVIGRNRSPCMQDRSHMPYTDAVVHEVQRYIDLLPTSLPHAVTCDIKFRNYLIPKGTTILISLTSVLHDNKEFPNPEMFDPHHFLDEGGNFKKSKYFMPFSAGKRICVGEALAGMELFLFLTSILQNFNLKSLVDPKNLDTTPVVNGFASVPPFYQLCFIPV

As to `Clc1cccc(-n2nnnc2NCc2ccccc2Oc2ccccn2)c1Cl`, the Potency is 5.35 µM (active) in assay [1] and 6.01 µM (active) in assay [2].
With `Nc1ncnc2c1c(-c1cnc3[nH]ccc3c1)nn2C1CCCC1`, the Potency entry in assay [1] was “inactive”. For the same compound, the Potency in assay [2] was 0.425 µM (active); in assay [3], 365 nM (active) and 417 nM (active); in assay [4] it was 365 nM (active) and 417 nM (active).
On to `O=C(Nc1cc(C(F)(F)F)cc(C(F)(F)F)c1)c1cc(Cl)ccc1O`, for which the Potency result in assay [5] is “inactive”. Also, the Potency is 3.25 µM (active) and 2.63 µM (active) in assay [3]; 2.3 µM (active) and 2.95 µM (active) in assay [4].
Take `CC(=O)OCC(=O)[C@@]1(O)[C@H](C)C[C@H]2[C@@H]3C=C(C)C4=Cc5c(cnn5-c5ccccc5)C[C@]4(C)[C@@H]3[C@@H](O)C[C@@]21C`: the Potency entry in assay [5] is “inactive”. In assay [4], the Potency was 13.2 nM (active).
As to `Cc1nc(Nc2n[nH]c3c2CN(C(=O)N[C@H](CN(C)C)c2ccccc2)C3(C)C)c2sccc2n1`, the Potency entry in assay [5] is “inactive”. Besides, the Potency in assay [3] was 10.3 nM (active) and 11.8 nM (active); in assay [4], 16.3 nM (active) and 11.8 nM (active).
`COC(=O)C1=C(C)NC(C)=C(C(=O)OCCN2CCN(C(c3ccccc3)c3ccccc3)CC2)C1c1cccc([N+](=O)[O-])c1` (centres undefined): the Potency in assay [6] was 8.91 µM (active); in assay [2] it was 1.55 µM (active); in assay [4] it was 9340 nM (active).
For the compound `CC1(C)CC(=O)c2c(C(F)(F)F)nn(-c3ccc(C(N)=O)c(NC4CCC(OC(=O)CN)CC4)c3)c2C1` (centres undefined), the Potency is 15.1 µM (active) in assay [1]; 2.68 µM (active) in assay [2]; 103 nM (active) and 74.2 nM (active) in assay [3]; 81.7 nM (active) and 118 nM (active) in assay [4].
With `C[C@@H](Oc1cc(-c2cnn(C3CCNCC3)c2)cnc1N)c1c(Cl)ccc(F)c1Cl`, the Potency in assay [1] was 21.3 µM (active) and 13.5 µM (active); in assay [2], 1.69 µM (active); in assay [7], 39.8 µM (active); in assay [3], 1.45 µM (active) and 1.83 µM (active) and 1.48 µM (active); in assay [4] it was 1.15 µM (active) and 1.29 µM (active) and 1.05 µM (active).
Consider `CC(C)C[C@H](NC(=O)CNC(=O)c1cc(Cl)ccc1Cl)B(O)O`, for which, in assay [5], the Potency result was “inactive”. For the same compound, the Potency was 148 nM (active) in assay [3] and 93.4 nM (active) in assay [4].
Consider `CC1(C)CCC(c2ccc(Cl)cc2)=C(CN2CCN(c3ccc(C(=O)NS(=O)(=O)c4ccc(N[C@H](CCN5CCOCC5)CSc5ccccc5)c(S(=O)(=O)C(F)(F)F)c4)cc3)CC2)C1`, for which, in assay [5], the Potency result was “inactive”. For the same compound, the Potency in assay [3] is 1.03 µM (active) and 1.18 µM (active); in assay [4], 365 nM (active) and 742 nM (active).
With `CCCCCCCCCC(=O)N[C@@H](Cc1c[nH]c2ccccc12)C(=O)N[C@H](CC(N)=O)C(=O)N[C@@H](CC(=O)O)C(=O)N[C@@H]1C(=O)NCC(=O)N[C@@H](CCCN)C(=O)N[C@@H](CC(=O)O)C(=O)N[C@H](C)C(=O)N[C@@H](CC(=O)O)C(=O)NCC(=O)N[C@H](CO)C(=O)N[C@@H]([C@@H](C)CC(=O)O)C(=O)N[C@@H](CC(=O)c2ccccc2N)C(=O)O[C@@H]1C`, the Potency result in assay [5], in assay [3] and in assay [4] was “inactive” each time.
Take `C=CC(=O)Nc1cc2c(Nc3ccc(F)c(Cl)c3)ncnc2cc1C#CC(C)(C)N1CCN(C)CC1`: in assay [5], the Potency result is “inactive”. For the same compound, the Potency in assay [3] and in assay [4] was 2630 nM (active) in each case.
Consider `Nc1ccccc1NC(=O)c1ccc(CNC(=O)OCc2cccnc2)cc1`, for which the Potency result in assay [5] is “inactive”. Further, the Potency was 578 nM (active) and 742 nM (active) in assay [3]; 459 nM (active) and 662 nM (active) in assay [4].
As for `C1Cc2[nH]nc(-c3nn[nH]n3)c2C1`, the Potency result in assay [1], in assay [2], in assay [3] and in assay [4] was “inactive” each time.
As for `CNC(=O)c1nn(C)c2c1C(C)(C)Cc1cnc(Nc3ccc(N4CCN(C)CC4)cc3)nc1-2`, in assay [1], the Potency result is “inactive”. For the same compound, the Potency was 21.3 µM (active) in assay [2]; 515 nM (active) and 662 nM (active) in assay [3]; 409 nM (active) and 417 nM (active) in assay [4].
As for `CCc1c2c(nc3ccc(O)cc13)-c1cc3c(c(=O)n1C2)COC(=O)[C@]3(O)CC`, in assay [5], the Potency result is “inactive”. The Potency in assay [3] was 8.3 nM (active); in assay [4], 4.7 nM (active).
Take `CC(C)c1noc(N2CCC(COc3ccc(-c4ccc(S(C)(=O)=O)cc4)nc3)CC2)n1`: the Potency result in assay [1] was “inactive”.
With `CCN1CCN(CC(=O)Nc2ccc(-c3cccc4c(=O)cc(N5CCOCC5)oc34)c3sc4ccccc4c23)CC1`, the Potency result in assay [5] is “inactive”. For the same compound, the Potency was 66.8 nM (active) and 257 nM (active) in assay [3]; 94.4 nM (active) and 257 nM (active) in assay [4].
Regarding `CCN1CCN(Cc2ccc(-c3cc4c(N[C@H](C)c5ccccc5)ncnc4[nH]3)cc2)CC1`, the Potency entry in assay [5] was “inactive”. For the same compound, the Potency in assay [3] was 9340 nM (active); in assay [4] it was 7420 nM (active).
